Drawing on PubChem BioAssay (EPA / NIEHS), this text covers outcome and AC50 for five molecules.

Records with an inconclusive call do not appear. The source holds several records for some structures; these can differ, active in one and inactive in another. Activity calls are given as the source filed them. The calls were made as follows, unless noted: active = hit-call score of the fitted dose curve at least 0.9, where 1 is the maximum; inactive = score below 0.9.

Read-out in experiment [1]: Interleukin-8 (IL8), CXCL8 (gene 3576)
Kind of experiment: BSK_3C_IL8: BioMAP Diversity Plus: 3C Assay for Interleukin-8 (IL8) Biomarker Activity (AID 2283020). The conditions noted are these: primary human endothelial cells (HUVEC); actives raise or lower the signal. Put shortly: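 Using DMSO-treated wells as the baseline, bidirectional curve fitting was applied to ELISA-measured IL-8 from human umbilical vein endothelial cultures sampled 24 h after compound addition.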

Read-out in experiment [2]: Monokine induced gamma interferon (MIG), CXCL9 (gene 4283)
In words: BSK_3C_MIG: BioMAP Diversity Plus: 3C Assay for Monokine induced gamma interferon (MIG) Biomarker Activity (AID 2283021). The conditions noted are these: primary human endothelial cells (HUVEC); actives raise or lower the signal. The gist of the method: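 ELISA-measured MIG in dosed HUVEC 3C cultures at 24 h, analysed by bidirectional fitting with DMSO defining baseline activity.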

In experiment [3] the target is human Vitamin D Receptor (VDR), VDR (gene 7421) (UniProt P11473). In words: ATG_VDR_TRANS: Attagene TRANS-FACTORIAL HepG2 Assay for human Vitamin D Receptor (VDR) (AID 2283022; active = hit-call score of the fitted dose curve at least 0.9, where 1 is the maximum). Put shortly: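 Fluorescence of labelled reporter cDNA fragments, resolved by capillary electrophoresis, gives mRNA induction after 24 h treatment of HepG2 cells carrying transfected Gal4-fusion reporter units. Activity is fitted in the positive direction with DMSO as baseline.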

Read-out in experiment [4]: Matrix Metallopeptidase 1 (MMP1), MMP1 (gene 4312)
Kind of experiment: BSK_BE3C_MMP1: BioMAP Diversity Plus: BE3C Assay for Matrix Metallopeptidase 1 (MMP1) Biomarker Activity (AID 2283024). The conditions noted are these: primary human bronchial epithelial cells; actives raise or lower the signal. The gist of the method:
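In this multiplexed primary-cell system, human bronchial epithelium received chemicals for 24 h before an ELISA for MMP1. Values reflect bidirectional fits normalised to the DMSO baseline.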

The nature of experiment [5]: BSK_3C_Vis: BioMAP Diversity Plus: 3C Assay for Morphology Visualization (AID 2283025).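 Also: fitted both ways so gain or loss versus DMSO counts.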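 As to AC50: light microscopy image of cell morphology used as background control.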 The conditions noted are these: primary human endothelial cells (HUVEC). Put shortly: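 Light-microscopy morphology readout, 24 h exposure, human primary umbilical vein endothelium; analysed relative to DMSO with bidirectional fitting.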
Read-out in experiment [6]: Pselectin, SELP (gene 6403)
In words: BSK_4H_Pselectin: BioMAP Diversity Plus: 4H Assay for Pselectin Biomarker Activity (AID 2283026). The conditions noted are these: primary human endothelial cells (HUVEC); actives raise or lower the signal. The gist of the method: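 Bidirectional fits against DMSO gave the endpoint. Cells: primary human umbilical vein endothelium, chemical-treated for 24 h before ELISA detection of P-selectin.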

Experiment [7] is described as follows: BSK_4H_SRB: Viability Assessment in the BioMAP Diversity Plus: 4H Assay (AID 2283027).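 Also: cells exposed to compound for 24 h before staining.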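 As to AC50: curves fitted both ways versus DMSO so AC50 may be loss or gain.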 The conditions noted are these: primary human endothelial cells (HUVEC). The gist of the method: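 Cytotoxicity read-out in primary human endothelial cells: after 24 h compound exposure, cells were TCA-fixed (10%), stained with 0.1% SRB and absorbance taken at 560 nm. Values fitted in both directions relative to DMSO.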

The nature of experiment [8]: BSK_BE3C_SRB: Viability Assessment in the BioMAP Diversity Plus: BE3C Assay (AID 2283028). The conditions noted are these: primary human bronchial epithelial cells. Put shortly:
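Overt cytotoxicity was assessed as total protein in confluent human primary bronchial epithelial cultures 24 h after chemical addition, using 0.1% sulforhodamine B staining read at 560 nm.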

Read-out in experiment [9]: Thrombomodulin, THBD (gene 7056)
In words: BSK_3C_Thrombomodulin: BioMAP Diversity Plus: 3C Assay for Thrombomodulin Biomarker Activity (AID 2283029). The conditions noted are these: primary human endothelial cells (HUVEC); actives raise or lower the signal. Put shortly:
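In a multiplexed primary-cell system, human umbilical vein endothelium received chemical and was assayed 24 h later for thrombomodulin by ELISA. Parallel cultures were SRB-stained (0.1% SRB after 10% TCA fixation, read at 560 nm) to flag cytotoxicity.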

Read-out in experiment [10]: Urokinase-type plasminogen activator receptor (uPAR), PLAUR (gene 5329)
Kind of experiment: BSK_4H_uPAR: BioMAP Diversity Plus: 4H Assay for Urokinase-type plasminogen activator receptor (uPAR) Biomarker Activity (AID 2283030). The conditions noted are these: primary human endothelial cells (HUVEC); actives raise or lower the signal. The gist of the method: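 Chemicals are dosed onto human vascular endothelial primary cells (umbilical vein). After 24 h, uPAR is read by ELISA. Gain or loss of signal is fitted relative to DMSO.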

Read-out in experiment [11]: Vascular endothelial growth factor receptor 2 (Homo sapiens) (UniProt P35968)
In words: BSK_4H_VEGFRII: BioMAP Diversity Plus: 4H Assay for Vascular endothelial growth factor receptor 2 (VEGFR2) Biomarker Activity (AID 2283031).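 As to AC50: cell-surface VEGFR2 protein level quantified by ELISA.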 The conditions noted are these: primary human endothelial cells (HUVEC); actives raise or lower the signal. Put shortly: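 VEGFRII levels on human vascular endothelial primary cells were determined by ELISA at 24 hours post-dosing, with gain- or loss-of-signal fitted against DMSO controls.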

Read-out in experiment [12]: Human Leukocyte Antigen - DR isotype (HLADR), HLA-DRA (gene 3122)
In words: BSK_BE3C_HLADR: BioMAP Diversity Plus: BE3C Assay for Human Leukocyte Antigen - DR isotype (HLADR) Biomarker Activity (AID 2283032). The conditions noted are these: primary human bronchial epithelial cells; actives raise or lower the signal. The gist of the method:
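BioMAP BE3C format: human bronchial epithelium, 24 h compound treatment, ELISA detection of HLA-DR, with bidirectional analysis relative to DMSO.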

Read-out in experiment [13]: Vascular cell adhesion molecule 1 (VCAM1), VCAM1 (gene 7412)
In words: BSK_4H_VCAM1: BioMAP Diversity Plus: 4H Assay for Vascular cell adhesion molecule 1 (VCAM1) Biomarker Activity (AID 2283033).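 As to outcome: cell-surface VCAM-1 protein measured by ELISA.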 The conditions noted are these: primary human endothelial cells (HUVEC); actives raise or lower the signal. Put shortly:
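In this human endothelial (HUVEC) system, biomarker ELISA was run 24 h after compound addition, and total protein in parallel wells was assessed by SRB at 560 nm; DMSO served as negative control.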

Read-out in experiment [14]: Monokine induced gamma interferon (MIG), CXCL9 (gene 4283)
Kind of experiment: BSK_BE3C_MIG: BioMAP Diversity Plus: BE3C Assay for Monokine induced gamma interferon (MIG) Biomarker Activity (AID 2283035).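 Also: MIG protein measured by ELISA in BE3C cultures after 24 h of dosing.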 The conditions noted are these: primary human bronchial epithelial cells; actives raise or lower the signal. The gist of the method: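 ELISA quantified MIG after 24 h exposure of primary bronchial epithelial cultures, analysed in both directions relative to DMSO. Cytotoxicity tracked in parallel cultures by sulforhodamine B staining.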

Read-out in experiment [15]: Transforming growth factor beta 1 (TGFb1), TGFB1 (gene 7040)
In words: BSK_BE3C_TGFb1: BioMAP Diversity Plus: BE3C Assay for Transforming growth factor beta 1 (TGFb1) Biomarker Activity (AID 2283036;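 also: TGF-b1 protein level measured by ELISA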). The conditions noted are these: primary human bronchial epithelial cells; actives raise or lower the signal. The gist of the method: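 TGF-b1 measured via ELISA, 24 h after chemical dosing of human bronchial epithelial cells (BE3C). Overt cytotoxicity assessed in parallel by SRB (0.1%, TCA-fixed, 560 nm); analysis bidirectional relative to DMSO.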

Read-out in experiment [16]: Plasminogen activator inhibitor-1 (PAI1), SERPINE1 (gene 5054)
In words: BSK_BE3C_PAI1: BioMAP Diversity Plus: BE3C Assay for Plasminogen activator inhibitor-1 (PAI1) Biomarker Activity (AID 2283037). The conditions noted are these: primary human bronchial epithelial cells; actives raise or lower the signal. The gist of the method:
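In this multiplexed primary-cell system, bronchial epithelial cells receive test chemical and are sampled at 24 h. PAI-1 is read by ELISA, with DMSO serving as negative control for bidirectional fitting.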

Read-out in experiment [17]: urokinase plasminogen activator (uPA), PLAU (gene 5328)
In words: BSK_BE3C_uPA: BioMAP Diversity Plus: BE3C Assay for urokinase plasminogen activator (uPA) Biomarker Activity (AID 2283038).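 As to outcome: uPA protein level quantified by ELISA in cell cultures; uPA read one day after compound addition.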 The conditions noted are these: primary human bronchial epithelial cells; actives raise or lower the signal. The gist of the method:
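Measured by ELISA: uPA from human primary bronchial epithelial cells 24 h after chemical treatment. Values derive from bidirectional curve fitting with DMSO serving as negative control. Total protein by SRB staining in parallel wells flagged overt cytotoxicity.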

Read-out in experiment [18]: Urokinase-type plasminogen activator receptor (uPAR), PLAUR (gene 5329)
Kind of experiment: BSK_BE3C_uPAR: BioMAP Diversity Plus: BE3C Assay for Urokinase-type plasminogen activator receptor (uPAR) Biomarker Activity (AID 2283039).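 As to outcome: uPAR protein level measured by ELISA on the cells; cells exposed to compound for one day before measurement.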 The conditions noted are these: primary human bronchial epithelial cells; actives raise or lower the signal. The gist of the method:
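Chemically treated human bronchial epithelial cells (lung primary) are assayed for uPAR by ELISA after 24 h, with data fitted in both directions using DMSO as negative control.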

A short description of experiment [19]: BSK_3C_SRB: Viability Assessment in the BioMAP Diversity Plus: 3C Assay (AID 2283023).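 Also: fitted both ways against DMSO so a hit may be signal rise or drop.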 The conditions noted are these: primary human endothelial cells (HUVEC). Put shortly:
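Cells were dosed with chemical, cultured 24 h, fixed with 10% TCA, stained with 0.1% SRB and read at 560 nm. Human umbilical vein endothelium was used; DMSO served as negative control and baseline.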

Read-out in experiment [20]: Interferon-gamma inducible Protein 10 (IP10), CXCL10 (gene 3627)
Kind of experiment: BSK_BE3C_IP10: BioMAP Diversity Plus: BE3C Assay for Interferon-gamma inducible Protein 10 (IP10) Biomarker Activity (AID 2283034). The conditions noted are these: primary human bronchial epithelial cells; actives raise or lower the signal. The gist of the method: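 BE3C cells (human bronchial epithelial, primary); 24 h exposure; ELISA for IP-10; DMSO-referenced bidirectional fit.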

Chain of human Vitamin D Receptor (VDR), VDR (gene 7421) (P11473 whole entry, looked up, the tested form may be a part): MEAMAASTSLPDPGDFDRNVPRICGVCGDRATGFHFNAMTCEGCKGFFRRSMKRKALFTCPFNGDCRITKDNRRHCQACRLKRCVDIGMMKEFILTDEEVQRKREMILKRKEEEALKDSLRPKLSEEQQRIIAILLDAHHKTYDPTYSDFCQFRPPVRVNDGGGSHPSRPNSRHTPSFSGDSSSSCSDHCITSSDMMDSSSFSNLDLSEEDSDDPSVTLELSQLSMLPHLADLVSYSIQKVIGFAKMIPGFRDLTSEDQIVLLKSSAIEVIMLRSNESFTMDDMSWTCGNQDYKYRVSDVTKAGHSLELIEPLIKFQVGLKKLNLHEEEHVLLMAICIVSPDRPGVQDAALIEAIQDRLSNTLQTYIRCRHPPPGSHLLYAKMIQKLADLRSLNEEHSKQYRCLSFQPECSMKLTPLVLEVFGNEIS

In the case of `Clc1ccc(Nc2nnc(Cc3ccncc3)c3ccccc23)cc1`, the outcome in experiment [1], in experiment [2], in experiment [3], in experiment [4], in experiment [5] and in experiment [6] was inactive. The outcome in experiment [7], in experiment [8], in experiment [9], in [10], in experiment [11] and in [12] was inactive. Also, the result in experiment [13], in [14], in [15] and in experiment [18] was inactive. Further, the AC50 in experiment [16] was 3.84 µM (active); in experiment [17], 5.6 µM (active).
As for `O=C(NO)c1ccccc1`, the result in experiment [1], in experiment [2], in experiment [3], in experiment [19], in [4] and in experiment [5] was inactive. The result in [6], in experiment [7], in [8], in [9], in experiment [10] and in experiment [11] was inactive. Besides, the outcome in experiment [12], in experiment [13], in experiment [20], in [14], in experiment [15] and in experiment [16] was inactive. Moreover, the outcome in [17] and in [18] was inactive.
As to `O=C(c1ccccc1)c1ccccc1`, the result in experiment [1], in [2], in [3], in experiment [19], in [4] and in experiment [5] was inactive. Further, the result in experiment [6], in experiment [8], in experiment [9], in experiment [10], in experiment [11] and in [12] was inactive. Besides, the outcome in experiment [13], in [20], in experiment [14], in [15], in experiment [16] and in experiment [17] was inactive. The outcome in experiment [18] was inactive.
Consider `C=CC(C)(CCC=C(C)C)OC(C)=O` (configuration not stated), for which the outcome in [1], in [2], in experiment [3], in [4], in experiment [8] and in experiment [9] was inactive. Besides, the outcome in [14], in experiment [15], in experiment [16] and in experiment [17] was inactive. In addition, the concentration at half-maximal activity (AC50) was 28.9 µM (active) in experiment [19]; 37.4 µM (active) in experiment [5]; 31 µM (active) in [6]; 34.2 µM (active) in experiment [7]; 28.9 µM (active) in experiment [10]; 31.5 µM (active) in experiment [11]. In addition, the AC50 was 30.2 µM (active) in experiment [12], 30.5 µM (active) in experiment [13], 26.6 µM (active) in experiment [20] and 27.1 µM (active) in experiment [18].
For the molecule `O=P(O)(O)CCC(F)(F)C(F)(F)C(F)(F)C(F)(F)C(F)(F)C(F)(F)F`, the result in experiment [1], in experiment [2], in experiment [19], in experiment [4], in experiment [6] and in [7] was inactive. Moreover, the result in experiment [8], in experiment [9], in [10], in experiment [11], in experiment [12] and in [13] was inactive. For the same molecule, the result in experiment [20], in experiment [14], in experiment [16], in [17] and in experiment [18] was inactive. For the same molecule, the AC50 in [4] is 40 µM (active); in experiment [9], 22.7 µM (active); in [20] it was 3.21 µM (active).
